From PubChem BioAssay (Tox21)
Values joined by “and” are separate entries in the source; they are usually repeats but may differ in a detail not shown here. Equal values may be shown once. Results filed as inconclusive are left out. Entries that show only a call come without a potency. The source holds several records for some structures; these can differ, active in one and inactive in another. Active and inactive are the calls of the source. Calls follow the shape of the dose curve; as a rule, active = well fitted cell-killing curve with a large enough effect in the repeat runs; inconclusive = weak or mixed curves, or effect the other way; inactive = no such curve, though single readings can be large or run the other way.
Potency is read from the fitted curve at half-maximal effect.

Test: qHTS assay to identify small molecule antagonists of the retinoid-related orphan receptor gamma (ROR-gamma) signaling pathway - cell viability counter screen (AID 1159520); also: nearly all actives have a fitted effect of over 50% in size
Conditions: Tet-on RORgamma CHO cells viability, ATP luminescence, 16 h; series mostly up to 92.4 µM
Summary of the method: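 Cytotoxicity was read from cellular ATP (CellTiter-Glo luminescence) after 16 hr at 37 C with 1 uM doxycycline induction. The inducer was added 2 hr after compound transfer to Tet-on ROR gamma CHO cells.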
With `CN(C)c1ccc(C(=O)c2ccc(N(C)C)cc2)cc1` the Potency was “inactive”.
In the case of `CCN(N=O)C(N)=O`, the Potency is reported as “inactive”.
In the case of `Cc1c(COC(=O)[C@@H]2[C@H](/C=C(\Cl)C(F)(F)F)C2(C)C)cccc1-c1ccccc1`, the Potency is reported as “inactive”.
In the case of `CC(C)c1ccc(CO)cc1`, the Potency is reported as “inactive”.
In the case of `O=[N+]([O-])c1c(Cl)c(Cl)c(Cl)c(Cl)c1Cl`, the Potency is reported as “inactive”.
In the case of `CC(C)C(=O)OCC(C)(C)C(OC(=O)C(C)C)C(C)C` (stereo not drawn), the Potency is reported as “inactive”.
In the case of `C#CCOS(=O)OC1CCCCC1Oc1ccc(C(C)(C)C)cc1` (stereo not drawn), the Potency is reported as 30.7 µM (active) and 54.5 µM (active).
With `CCOc1cc(C=O)ccc1O` the Potency was “inactive”.
With `COc1ccc(C(CN(C)C)C2(O)CCCCC2)cc1` (stereo not drawn) the Potency was “inactive”.
With `CCOP(=S)(OCC)O/N=C(\C#N)c1ccccc1` the Potency was “inactive”.
In the case of `COC(=O)c1sccc1S(=O)(=O)NC(=O)Nc1nc(C)nc(OC)n1`, the Potency is reported as “inactive”.
For `NNC(=S)NN`, the Potency was “inactive”.
With `CCOc1cc(Oc2ccc(C(F)(F)F)cc2Cl)ccc1[N+](=O)[O-]` the Potency was “inactive”.
With `NCc1cccnc1` the Potency was “inactive”.
In the case of `NC(=S)Nc1ccccc1`, the Potency is reported as “inactive”.
For `O=P(Oc1ccccc1)(Oc1ccccc1)Oc1ccccc1`, the Potency was “inactive”.
In the case of `Nc1c(Cl)cc([N+](=O)[O-])cc1Cl`, the Potency is reported as “inactive”.
In the case of `CC(C)(c1cc(Cl)c(O)c(Cl)c1)c1cc(Cl)c(O)c(Cl)c1`, the Potency is reported as “inactive”.
With `CC(C)Oc1cc(-n2nc(C(C)(C)C)oc2=O)c(Cl)cc1Cl` the Potency was “inactive”.
For `CCCCCCOC(=O)c1ccccc1C(=O)OCCCCCC`, the Potency was “inactive”.
In the case of `O=Cc1ccco1`, the Potency is reported as “inactive”.
For `N[C@@H](Cc1ccc(N(CCCl)CCCl)cc1)C(=O)O`, the Potency was 16.8 µM (active).
In the case of `Oc1cc(Cl)ccc1Oc1ccc(Cl)cc1Cl`, the Potency is reported as 31.4 µM (active) and 29.8 µM (active).
For `Nc1ccc(Cl)cc1N`, the Potency was “inactive”.
For `CCCCCc1cc(O)cc(O)c1`, the Potency was “inactive”.
In the case of `ClC1C(Cl)C(Cl)C(Cl)C(Cl)C1Cl` (stereo not drawn), the Potency is reported as “inactive”.
In the case of `C=C(C)C(=O)OCC1CO1` (stereo not drawn), the Potency is reported as “inactive”.
For `O=C(CCl)c1ccccc1`, the Potency was “inactive and 61.1 µM (active)”.
For `C=C(C)[C@H]1Cc2c(ccc3c2O[C@@H]2COc4cc(OC)c(OC)cc4[C@@H]2C3=O)O1`, the Potency was “inactive”.
In the case of `CCC(=O)O[C@H]1CC[C@H]2[C@@H]3CCC4=CC(=O)CC[C@]4(C)[C@H]3CC[C@]12C`, the Potency is reported as “inactive”.
In the case of `CCCCCCCCOC(=O)c1ccccc1C(=O)OCCCCCCCC`, the Potency is reported as “inactive”.
With `CCCCC(CC)COC(=O)c1ccc(C(=O)OCC(CC)CCCC)c(C(=O)OCC(CC)CCCC)c1` (stereo not drawn) the Potency was “inactive”.
In the case of `Nc1ccncc1`, the Potency is reported as “inactive”.
For `CC(C)(C)c1ccccc1O`, the Potency was “inactive”.
With `c1nc[nH]n1` the Potency was “inactive”.
In the case of `Nn1cnnc1`, the Potency is reported as “inactive”.
In the case of `Cc1ccccc1[N+](=O)[O-]`, the Potency is reported as “inactive”.
With `O=S(=O)(Oc1ccc(Cl)cc1)c1ccc(Cl)cc1` the Potency was “inactive”.
